PubChem BioAssay AID1531 (NMMLSC, 2009)
Among all 290,000 compounds or so, about 3,300 (1.1%) were called active. Rule as the data show it: active = binding response below about 67% or above about 130%; inconclusive = no clear call, values can overlap the other calls; inactive = in between. This excerpt belongs to a sample that is enriched for actives.

target: Mitogen-activated protein kinase kinase kinase 2 (Homo sapiens) (UniProt Q9Y2U5); assay: modulators of MEK5 binding to wildtype MEKK2, primary screen, biochemical, multiplex bead flow cytometry, Alexa488-MEK5 (AID 1531); conditions: Alexa488-MEK5 binding to MEKK2 WT, at 10 µM, actives lie on both sides

Binding response (% of control), inactive:
CS(=O)(=O)N(CC(=O)N1CCN(Cc2ccccc2)CC1)c1ccc2c(c1)OCCO2 103%
C=CCC1(C(=O)N(C)Cc2ccccc2)CCN(C(=O)OC(C)(C)C)CC1 94%
Cc1ccc(NC(=O)CN(C)CC(=O)Nc2cccc(F)c2)cc1[N+](=O)[O-] 97%
Cc1c(C(=O)NC2CCCCC2)oc2ccccc12 108%
COc1cccc(CC2(CO)CCN(Cc3cnc(-c4cccc(C)c4)nc3)CC2)c1 98%
COC(=O)C1=C[C@@H](C(=O)OC)[C@@H]2C3=C(C(=O)[C@]2(C)NC(=O)c2ccccc2)[C@H](C)n2c(=O)n(C)c(=O)n2[C@@H]3C1 102%
Cc1cc(C)n(CCNS(=O)(=O)c2ccc(Cl)cc2)n1 103%
CCOC(=O)c1ccc(N2C(=O)CC(N3CCN(C(=O)c4ccccc4)CC3)C2=O)cc1 (configuration not stated) 96%
CC1=C(N2CCN(c3ncccn3)CC2)CCC1=O 111%
Clc1ccc2nc(-c3ccccc3)nc(C(Cl)Cl)c2c1 90%
CCOc1cc(C)c(S(=O)(=O)NCc2ccccn2)cc1C 102%
COc1cccc(CNC(=O)C2CC(=O)N(C3CCCCCCC3)C2)c1 (configuration not stated) 94%
CCOC(=O)c1cc2occc2n1CC(=O)NC1CCC(C)CC1 (configuration not stated) 99%
CCOC(=O)/C=C/c1ccc(C(F)(F)F)cc1S(=O)(=O)NC(C)(C)C 93%
Cc1ccc(NC(=O)C/C(N)=N/O)cc1Cl 100%
Cc1noc(C)c1S(=O)(=O)Nc1ccc(C(=O)O)cc1 100%
C#CCNC(=O)[C@H](Cc1ccc(C(=O)c2ccccc2)cc1)NC(=O)OC(C)(C)C 101%
COC(=O)C(C)n1cnc2c(nnn2-c2cccc(Cl)c2)c1=O (configuration not stated) 106%
Cc1nc(/N=C(\N)NC(=O)NC2CCCCC2)nc2ccccc12 108%
COc1ccc(CNc2nc3c(c(=O)[nH]c(=O)n3C)n2Cc2ccccc2)cc1 109%
Cc1ccc(S(=O)(=O)NC2CCCCCC2)cc1C(N)=O 99%
COc1cc2c(cc1OC)C(c1ccccc1Br)NC(=O)C2 (configuration not stated) 103%
Cc1ccc(C(CNC(=O)Nc2cccc(C)c2)N2CCN(C)CC2)cc1 (configuration not stated) 104%
COc1ccc(Nc2ncc(F)c(N3CCOCC3)n2)cc1 78%
CC(=O)NCCc1ccc(S(=O)(=O)Nc2ccc(C)c(S(=O)(=O)N3CCOCC3)c2)cc1 103%
CC(=O)N[C@H]1[C@H]([C@H](O)[C@H](O)CO)OC(C(=O)O)=C[C@@H]1O 106%
Cc1ccc(S(=O)(=O)N(C)CC(=O)NCCc2c[nH]c3ccccc23)cc1 107%
O=S(=O)(c1ccccc1)c1nc(Cc2ccccc2)oc1N1CCOCC1 102%
Cc1[nH]c2ccccc2c1/C=N\NC(=O)Cn1nnc(-c2ccccc2)n1 107%
COc1ccc(C(C)NC(=S)NC2CCCCC2)cc1OC (configuration not stated) 101%
O=C(NC1CC1)C1=C[C@H](c2coc3ccccc3c2=O)C[C@H](OCCCCO)O1 108%
COc1cc(CC(=O)N2CCC(n3nccc3NC(=O)C3CC3)CC2)cc(OC)c1OC 103%
CC(=O)Oc1ccc(-c2nc3c(C)cccc3c(=O)o2)cc1 106%
Cc1ccc(N(CC(=O)NC2CCCCC2)C(=O)CCCC(=O)Nc2ccccn2)c(C)c1 105%
CC1(OC(=O)CCc2ccccc2)C(=O)C=C2C=C(c3ccc(C#N)cc3)N(CCc3ccccn3)C=C2C1=O (configuration not stated) 111%
O=C(COc1cc2oc(=O)c3c(c2cc1Cl)CCC3)NCCCN1CCOCC1 100%
COc1ccc(-c2noc(C(C)NS(=O)(=O)c3ccc(NC(C)=O)cc3)n2)cc1 (configuration not stated) 95%
O=C(O)c1cc(S(=O)(=O)N(Cc2ccccc2)c2cccc(C(F)(F)F)c2)ccc1Cl 108%

Binding response (% of control), active:
Cc1ccc2c(C)c(C(=O)N3CCN(c4ccncc4)CC3)oc2c1C 159%
CCC1=Nc2cc(C(=O)NCCN3CCCC3)ccc2Sc2ccc(C)cc21 155%
O=C(CC1SCCNC1=O)Nc1ccc(Cl)c(Cl)c1 (configuration not stated) 186%
CCCCOC(=O)c1ccc(N2C(=O)CC(N3CCN(C/C=C/c4ccccc4)CC3)C2=O)cc1 (configuration not stated) 176%
O=C(Cc1csc(Nc2nc(=S)[nH]c3ccccc23)n1)NCCCN1CCN(c2cccc(Cl)c2)CC1 150%
CCN1CCN(c2ccc(S(=O)(=O)N3CCCCC3)cc2NC(=O)Cc2c(Cl)cccc2Cl)CC1 150%
Fc1ccc(-c2ccc(CNCc3ccccn3)o2)cc1Cl 140%
CCN1/C(=C\c2ccc3ccccc3[n+]2CC)Sc2cc(C)ccc21 20% [inhibitor]
CC(=O)c1cccc(NC(=O)CN2C(=O)c3cccnc3Oc3ccc(Cl)cc32)c1 68% [inhibitor]
